Laboratory results from PubChem BioAssay (NCI).
About 79,000 compounds went through this panel and 15% of them were active in at least one assay; those are over-represented in the sample as a whole. Rule as the data show it: active = growth inhibition above about 70%; inactive = the rest.

Columns and labels:
[1] = NCI Yeast Anticancer Drug Screen. Data for the rad50 strain (AID 155);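 also: 0% = growth of vehicle-only cultures of the same strain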; settings: S. cerevisiae rad50 strain growth inhibition; at 50.0 µM; active compounds read high
In short: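 Compounds were tested on a yeast strain with an engineered DNA damage repair alteration; the reported value is growth inhibition normalised to vehicle treatment.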

[2] = NCI Yeast Anticancer Drug Screen. Data for the mec2-1 strain (AID 157); settings: S. cerevisiae mec2-1 strain, at 50.0 µM, active compounds read high
In short: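 Mutant yeast (mec2-1) grown with compound; growth inhibition relative to vehicle control reported.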

[3] = NCI Yeast Anticancer Drug Screen. Data for the sgs1 mgt1 strain (AID 161);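 also: 0% = growth of cultures given vehicle only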; settings: S. cerevisiae sgs1 mgt1 strain, at 50.0 µM, active compounds read high
In short: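 Compounds are added to genetically altered yeast, and growth is compared with cultures given vehicle alone to give percent inhibition.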

[4] = NCI Yeast Anticancer Drug Screen. Data for the cln2 rad14 strain (AID 165);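 also: 0% = growth equal to vehicle treated cultures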; settings: S. cerevisiae cln2 rad14 strain, at 50.0 µM, active compounds read high
In short: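 Readout is yeast growth inhibition versus vehicle-treated controls, using a strain with cln2 and rad14 alterations exposed to compound.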

[5] = NCI Yeast Anticancer Drug Screen. Data for the bub3 strain (AID 167); settings: S. cerevisiae bub3 mutant strain, at 50.0 µM, active compounds read high
In short: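 Growth of a checkpoint-deficient yeast mutant is measured after compound exposure. Values represent inhibition relative to vehicle.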

[6] = NCI Yeast Anticancer Drug Screen. Data for the mlh1 rad18 strain (AID 175); settings: S. cerevisiae mlh1 rad18 strain growth inhibition; at 50.0 µM; active compounds read high
In short: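 Genetically defined yeast (DNA repair-deficient) exposed to compounds; growth inhibition determined relative to vehicle.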

Measured: growth inhibition

CCCCCCCC/C=C\CCCCCCCC(=O)N(CCOC(=O)CCC(=O)OCCN(C(=O)CCCCCCC/C=C\CCCCCCCC)C1CCCCC1)C1CCCCC1
inactive: [1] -5.15% | [2] -9.25% | [3] -17.4% | [4] -3.2% | [5] -4.25% | [6] 16.8%

CC1CCc2ccccc2N1C(=O)c1cccc([N+](=O)[O-])c1C(=O)O (stereo not given)
inactive: [1] -6.1% | [2] 2.7% | [3] 27.4% | [4] -11.6% | [5] 21.7% | [6] 5.5%

CCc1ccc(N=Nc2ccc(Br)cc2)cc1
inactive: [1] 8.85% | [2] -18% | [3] -4.95% | [4] 6.85% | [5] 2.85% | [6] -10.3%

COc1ccc(NC(=O)Oc2ccc(C#N)cc2)cc1
inactive: [1] -1.3% | [2] -16.1% | [3] 5.5% | [4] 8.3% | [5] 10.4% | [6] -1.55%

O=C(O)c1ccccc1Cc1c[nH]c2ccccc12
inactive: [1] -37.3% | [2] 4.95% | [3] -0.8% | [4] -15.3% | [5] 41.3% | [6] -5.05%

O=[N+]([O-])c1ccc(/C=C/c2ccc([N+](=O)[O-])cc2S(=O)(=O)O)c(S(=O)(=O)O)c1
inactive: [1] 25.8% | [2] -9.6% | [3] 30.8% | [4] 5.45% | [5] 32.9% | [6] 32%

CCOC(=O)c1ccc(NC(=O)CCCCCCCCC(=O)Nc2ccc(C(=O)OCC)cc2)cc1
inactive: [1] 7.5% | [2] -5.6% | [3] -0.85% | [4] -8.45% | [5] -2.1% | [6] -6.95%

O=S1(=O)CCNc2ccccc2O1
inactive: [1] -3.15% | [2] -6.4% | [3] -3.55% | [4] -15.2% | [5] 7.2% | [6] 3.15%

COc1cc2c(cc1O)C1Cc3cc(O)c(OC)cc3C(C2)N1C (stereo not given)
inactive: [1] -29.8% | [2] -12.7% | [3] -30.2% | [4] 3.1% | [5] -25.6% | [6] -22.1%

Cc1ccc(S(=O)(=O)Oc2c(Br)cc(-c3ccccc3)cc2Br)cc1
inactive: [1] 27.9% | [2] 3.4% | [3] 13.5% | [4] 6.65% | [5] -12.4% | [6] 18.6%

COC(=O)c1sc(C(=O)OC)c2c1CS(=O)C2
inactive: [1] -10.3% | [2] 2.1% | [3] 10.1% | [4] 30% | [5] 5.45% | [6] 42.2%

CCC(C)CCC(=O)OCC(=O)c1ccc(-c2ccccc2)cc1 (stereo not given)
inactive: [1] 13.7% | [2] -18.9% | [3] 14.8% | [4] -13.5% | [5] 7% | [6] 5.75%

O=c1[nH]c(-c2ccccc2)nc2cc([N+](=O)[O-])c(/C(Cl)=C/c3ccccc3)cc12
inactive: [1] 28.8% | [2] 14.4% | [3] 13.8% | [4] 12.1% | [5] -1% | [6] 33.8%

CCCN(CCC)S(=O)(=O)c1ccc(NC(=O)Oc2ccccc2OC)cc1
inactive: [1] 41.6% | [2] 3.8% | [3] 31.8% | [4] 20.6% | [5] -7.3% | [6] 22.3%

O=C1CC2CCCC23CC2(CCN13)OCCO2 (stereo not given)
inactive: [1] -3.15% | [2] 0.7% | [3] -0.3% | [4] -27.4% | [5] -2.3% | [6] 6.35%

O=c1[nH]c2cc([N+](=O)[O-])ccc2nc1/C=C(\O)c1ccccc1
inactive: [1] -21.2% | [2] -18.4% | [3] -14.3% | [4] -3.7% | [5] -1.8% | [6] 3.3%

COC(=O)c1c(O)c(C#N)c2[nH]c3ccccc3n2c1=O
inactive: [1] -22.6% | [2] -16.6% | [3] -10.6% | [4] 7.85% | [5] -4.4% | [6] -18.4%

COc1ccc(CC2=c3cc(OC)c(OC)cc3=CCN2)cc1OC
inactive: [1] 12.1% | [2] 4.5% | [3] 9.7% | [4] 12.2% | [5] -2.85% | [6] -5.75%

COP(=O)(OC)C(NC(=O)C(F)(F)F)(c1ccccc1)C(F)(F)F (stereo not given)
inactive: [1] -28.1% | [2] -7.25% | [3] -37.2% | [4] -8% | [5] -16.9% | [6] -28.7%

COC(=O)C(=O)c1c(C2CC2)[nH]c2[nH]n(-c3ccccc3)c(=O)c2c1=O
inactive: [1] 11% | [2] 20.1% | [3] 12.4% | [4] -9.2% | [5] -1.1% | [6] 3.6%
